Measured values published in PubChem BioAssay (NCI).
Compounds without any hit were thinned out: in the full panel of roughly 79,000, 15% have a hit. Rule as the data show it: active = growth inhibition above about 70%; inactive = the rest.

Tests used:
[1] = NCI Yeast Anticancer Drug Screen. Data for the rad50 strain (AID 155);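 also: 0% = growth of vehicle-only cultures of the same strain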; details: S. cerevisiae rad50 strain growth inhibition; at 50.0 µM; hits give high values
In short: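 A DNA repair-deficient yeast mutant serves as the test organism; compound-induced growth inhibition is calculated against vehicle-treated cells.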

[2] = NCI Yeast Anticancer Drug Screen. Data for the mec2-1 strain (AID 157); details: S. cerevisiae mec2-1 strain, at 50.0 µM, hits give high values
In short: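 Using mec2-1 yeast: add compound, measure growth, express inhibition versus vehicle-treated cultures.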

[3] = NCI Yeast Anticancer Drug Screen. Data for the sgs1 mgt1 strain (AID 161);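 also: 0% = growth of cultures given vehicle only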; details: S. cerevisiae sgs1 mgt1 strain, at 50.0 µM, hits give high values
In short: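 Compounds are added to genetically altered yeast, and growth is compared with cultures given vehicle alone to give percent inhibition.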

[4] = NCI Yeast Anticancer Drug Screen. Data for the cln2 rad14 strain (AID 165);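 also: 0% = growth equal to vehicle treated cultures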; details: S. cerevisiae cln2 rad14 strain, at 50.0 µM, hits give high values
In short: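 Yeast strain cln2 rad14, bearing defects in cell cycle control and DNA repair, serves as the test system; values reflect growth inhibition compared with vehicle.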

[5] = NCI Yeast Anticancer Drug Screen. Data for the bub3 strain (AID 167); details: S. cerevisiae bub3 mutant strain, at 50.0 µM, hits give high values
In short: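 Inhibition values come from growth of compound-treated mutant yeast normalised to vehicle-treated controls.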

[6] = NCI Yeast Anticancer Drug Screen. Data for the mlh1 rad18 strain (AID 175); details: S. cerevisiae mlh1 rad18 strain growth inhibition; at 50.0 µM; hits give high values
In short: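 Steps: expose repair-defective yeast to compound; measure growth; express inhibition against vehicle-treated controls.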

Measured: growth inhibition

O=c1c(=[n+]2ccc(=C([O-])c3ccccc3)cc2)/c(=N/S(=O)(=O)c2ccccc2)c(=O)c2ccccc12
inactive: [1] 19.2% | [2] 33.1% | [3] 39.8% | [4] 7% | [5] 12.8% | [6] 26.4%

COC(=O)c1ccccc1NC(=O)C(=O)NNC(=O)c1ccncc1
inactive: [1] 10.3% | [2] -3% | [3] -4.4% | [4] 7.55% | [5] -0.8% | [6] 22.1%

COc1nc(NC2OCC(O)C(O)C2O)c(Br)c(=O)n1C (stereo unspecified)
inactive: [1] 4.9% | [2] -10.4% | [3] 14.2% | [4] 11.8% | [5] 17.5% | [6] 13%

C=CCNC(=O)N(CCC)CCCCC(NC(C)=O)C(=O)NCc1ccccc1 (stereo unspecified)
inactive: [1] 11.5% | [2] 7.5% | [3] -8.4% | [4] 18.6% | [5] 8.75% | [6] 4.35%

COc1ccc(/C=N/NS(=O)(=O)c2ccc(/C=C3\NC(=O)N(C)C3=O)cc2)cc1
inactive: [1] -10.5% | [2] 22.1% | [3] -21.9% | [4] 6.5% | [5] -23.7% | [6] 27.1%

COc1cc(NCC(C#N)C#N)ccc1N=Nc1ccc([N+](=O)[O-])cc1
inactive: [1] 25.9% | [2] 26.4% | [3] 10.5% | [4] 18.8% | [5] 12.7% | [6] 48.9%

O=c1cc[nH]c2cc(C(F)(F)F)ccc12
inactive: [1] -26.4% | [2] -39% | [3] -16.7% | [4] 10.1% | [5] -25.9% | [6] -34%

CC(=O)NC(Cc1ccc(O)cc1)C(=O)O (stereo unspecified)
inactive: [1] 10.8% | [2] 5.25% | [3] -3.4% | [4] -19.4% | [5] -9.05% | [6] -3.45%

CC(=O)N(CCCc1ccccc1)C(C)(C)C
inactive: [1] 5.95% | [2] 5.3% | [3] -3.05% | [4] -22.1% | [5] 2.25% | [6] 6.15%

O=c1nc2n(cc1F)C1OC(CCl)C(O)C1O2 (stereo unspecified)
inactive: [1] 8.55% | [2] -8% | [3] 15.7% | [4] 1.05% | [5] 6.9% | [6] 2.2%

C1=[N+](c2ccccc2)CCN1c1ccccc1
inactive: [1] -0.7% | [2] -18.9% | [3] -22.1% | [4] -27.3% | [5] -32.1% | [6] -20.5%

CC(C)(C)C(C(N)=O)C(C)(C)C
inactive: [1] 4.4% | [2] 2.6% | [3] -6.1% | [4] 14.4% | [5] 10.8% | [6] -19.6%

O=S(=O)(O)O.[NH-]CC1(C[NH-])CCCCC1.[Pt+2]
inactive: [1] -13% | [2] 17.9% | [3] -3.15% | [4] -0.7% | [5] -28.6% | [6] -46.4%

N#Cc1ccc(N=NN2CCOC2)cc1
inactive: [1] 20.6% | [2] 11.4% | [3] -0.7% | [4] 7.7% | [5] 23% | [6] 44.9%

Cc1ccc(C)c(OC(=O)NC2CCCCC2)c1
inactive: [1] -4.9% | [2] -15.1% | [3] -15.1% | [4] -57.6% | [5] 0% | [6] -19.9%

CCN(CC)CCNc1cc(OC)c(N)c2cccnc12
inactive: [1] 14.2% | [2] 19.9% | [3] -2.7% | [4] -6.75% | [5] 46.6% | [6] 40.4%

CCOC(=O)CC(=O)C(=O)OCC
inactive: [1] 2.05% | [2] -4.75% | [3] -4.8% | [4] -25.6% | [5] -18% | [6] -27.2%

CC(=O)Nc1ccc(S(=O)(=O)Nc2c(-c3ccccc3)[nH]c(C)c2C(C)=O)cc1
inactive: [1] 1.65% | [2] 7.85% | [3] -10.3% | [4] -0.65% | [5] 1.65% | [6] 13.8%

NS(=O)(=O)c1ccc(NC(=O)c2cccn3c(=O)c4ccccc4nc23)cc1
inactive: [1] 6.6% | [2] 9.45% | [3] -7.6% | [4] 27.2% | [5] -0.25% | [6] 14.9%

COC(=O)COc1ccccc1[N+](=O)[O-]
inactive: [1] -0.15% | [2] 2.55% | [3] 0.6% | [4] 3.7% | [5] 5.25% | [6] 4.45%

COc1ccccc1NC(=S)N/N=C/c1cccc(C)n1
inactive: [1] 9.45% | [2] -9.9% | [3] 20.1% | [4] -3.7% | [5] 5.5% | [6] 40%

Cc1nn(C(=O)CC(=O)Nc2ccc(Cl)cc2)c(C)c1N=Nc1ccccc1F
inactive: [1] -40% | [2] -25.5% | [3] -60.6% | [4] -12.4% | [5] -28.4% | [6] -43%

CCOC(=O)C1(C)OC1c1ccc([N+](=O)[O-])cc1 (stereo unspecified)
inactive: [1] -16.3% | [2] 5.45% | [3] -4.5% | [4] -15.6% | [5] -9.85% | [6] -9.85%

CC1CCc2c(O)ccc(O)c21 (stereo unspecified)
inactive: [1] 5.7% | [2] 5.4% | [3] 2.5% | [4] -15.2% | [5] -5% | [6] 8.1%

Nc1ncc2ncn(C3CCC(CO)O3)c2n1 (stereo unspecified)
inactive: [1] -6.9% | [2] -10.1% | [3] -22.2% | [4] -4.65% | [5] -10.8% | [6] -6.45%

C=C(C(=O)O)C(=O)O
inactive: [1] -14.4% | [2] -3.6% | [3] -2.2% | [4] 4.35% | [5] 2% | [6] -4.7%

CCOC1OC(C2COC(=S)O2)C(O)C1O (stereo unspecified)
inactive: [1] 9.35% | [2] -2.15% | [3] 7.85% | [4] -4.1% | [5] -0.15% | [6] 13.6%

CCCCCCCCCCCCCCCCN1C(=O)c2ccccc2S1(=O)=O
inactive: [1] -14.7% | [2] -15.8% | [3] -10.5% | [4] 32.5% | [5] -2.2% | [6] 5.1%

Cc1cc(Sc2ccc(Cl)cc2)nc(Sc2ccc(Cl)cc2)c1C#N
inactive: [1] 7.6% | [2] -30.5% | [3] -27.9% | [4] -20.6% | [5] -10.7% | [6] -26.9%

COc1ccc(C(C)=O)c(O)c1
inactive: [1] -10.4% | [2] -15.2% | [3] -10.2% | [4] -3.7% | [5] 3.2% | [6] 5.2%

O=C1CC=C2C3CC4N(CCC45c4ccccc4N1C25)C/C3=C\CBr (stereo unspecified)
inactive: [1] -8.45% | [2] -21.8% | [3] -7.95% | [4] 8.15% | [5] 7.2% | [6] -5.95%

OCC1OC(n2cnc3c(NCc4ccccc4)ncnc32)C(O)C1O (stereo unspecified)
inactive: [1] -14.3% | [2] -2.5% | [3] 3.2% | [4] -44.2% | [5] 11.6% | [6] 0.55%

O=C1Cc2ccccc2CCc2ccccc21
inactive: [1] 13.2% | [2] -13.3% | [3] 6.5% | [4] 22.8% | [5] -13.8% | [6] 24%

CCOC(=O)/C(C#N)=C/Nc1[nH]c(=O)c(C#N)c(-c2ccc(Cl)cc2)c1SC
inactive: [1] 10.9% | [2] 5.8% | [3] -9.35% | [4] -9.2% | [5] 2.1% | [6] 16.8%

CC(C)(C)OC[C@H](O)CC#N
inactive: [1] -8.2% | [2] -61.4% | [3] -36.1% | [4] -20.4% | [5] -30.8% | [6] -26.4%

[O-][N+]1(CC[N+]2([O-])CCCCC2)CCCCC1
inactive: [1] -16.8% | [2] -4.9% | [3] 1.7% | [4] -37.3% | [5] -0.65% | [6] 15.8%

CN(c1ccccc1Cl)S(=O)(=O)c1ccccc1[N+](=O)[O-]
inactive: [1] 5.15% | [2] -30.1% | [3] 31.2% | [4] -18% | [5] 38% | [6] 2.95%

CCCCCCCCCCCCCCCCCC(=O)Oc1c(C(C)CC)cc([N+](=O)[O-])cc1[N+](=O)[O-] (stereo unspecified)
inactive: [1] 13.2% | [2] 25% | [3] 46.2% | [4] 2.85% | [5] 10.1% | [6] 53.9%

CCCCCC1OCC(C)(C)CO1
inactive: [1] 3.95% | [2] -2.05% | [3] -5.45% | [4] -9.3% | [5] -3.05% | [6] -9.6%

CN(C)S(=O)(=O)c1cccc([N+](=O)[O-])c1
inactive: [1] 17.5% | [2] 7.5% | [3] 18.1% | [4] 8.5% | [5] -6.3% | [6] 8.8%

CCC(=O)NC(Nc1cccc(F)c1C)(C(F)(F)F)C(F)(F)F
inactive: [1] -22.4% | [2] 23.4% | [3] -37.4% | [4] 14.7% | [5] 7.25% | [6] -5.5%
